# Source: PubChem BioAssay (NCATS)
# Inconclusive results are not listed. Unmarked numbers belong to inactive results. Activity calls are given as the source filed them. Calls follow the shape of the dose curve; as a rule, active = well fitted inhibition curve with a large enough effect; inconclusive = small, poorly fitted or top-dose-only effect; inactive = flat fitted curve, though single readings scatter.
# Test system: ICS
# Experiment: qHTS profiling for inhibitors of Plasmodium falciparum proliferation (AID 504749); also: nearly all actives have a fitted effect of over 60% in size;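 as to activity, negative = inhibition: 0% = DMSO vehicle and full inhibition = artemisinin control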
# Conditions: P. falciparum in erythrocytes, SYBR Green DNA, 72 h; series mostly up to 28.7 µM; activity, negative = inhibition: at the top concentration
# Procedure, shortened: (§1)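 Each compound contacts P. falciparum-infected red blood cells for 72 h at 37 C; lysis buffer (Tris, EDTA, saponin, Triton X, SYBR Green I) is added and fluorescence measured next morning; values normalized to controls.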
# Potency is read from the fitted curve at half-maximal effect.
Compound,Potency,"activity, negative = inhibition"
CN1CCN(CCC(=O)N2c3ccccc3Sc3ccc(C(F)(F)F)cc32)CC1,7.08 µM (active),
CC(C)(C)NC[C@H](O)COc1nsnc1N1CCOCC1,1.26 µM (active),
CN(C)CCN1C(=O)c2ccccc2N(C)c2ccccc21,,-26.3%

# Test system: JCK
# Experiment: as above
# Conditions: P. falciparum in erythrocytes, SYBR Green DNA, 72 h; series mostly up to 28.7 µM; activity, negative = inhibition: at the top concentration
# Procedure, shortened: as §1
Compound,"activity, negative = inhibition",Potency
O=C(CN1CCN(Cc2ccc3c(c2)OCO3)CC1)N1c2ccccc2Sc2ccccc21,-14.4%,
CN1CCC[C@@H]1CCO[C@](C)(c1ccccc1)c1ccc(Cl)cc1,9.9%,
CN1CCC(OC(c2ccccc2)c2ccccc2)CC1,-14.5% [at 12.8 µM],
CN1CCN(c2cc3c(cc2F)c(=O)c(C(=O)O)cn3-c2ccc(F)cc2)CC1,1.16%,
CC(C)(C)CC(C)(C)c1ccc(O)c(-n2nc3ccccc3n2)c1,-12%,
Cc1ccc2c(Br)cc(Br)c(O)c2n1,,10 µM (active)
O=C(NC1CCN(CCc2c[nH]c3ccccc23)CC1)c1ccccc1,-10%,
Cc1ncc(CO)c(C=O)c1O,22.3%,
COC(=O)C(c1ccccc1Cl)N1CCc2sccc2C1 (stereo unspecified),-7.82%,
CN(Cc1ccc(C(C)(C)C)cc1)Cc1cccc2ccccc12,8.57%,
CN1CCN(C2=Nc3ccccc3Sc3ccc(Cl)cc32)CC1,-21.6%,
CN1CCN(c2c(F)cc3c(=O)c(C(=O)O)cn4c3c2SCC4)CC1,-19.9%,
NC1CCN(c2nc3c(cc2F)c(=O)c(C(=O)O)cn3-c2ccc(F)cc2F)C1 (stereo unspecified),-15.5%,
C[N+]1(C)CCC(=C(c2ccccc2)c2ccccc2)CC1,5.53% [at 12.8 µM],
CC(=O)O[C@H]1C[C@@H]2CC[C@@H]3[C@H](CC[C@@]4(C)[C@H]3C[C@H]([N+]3(C)CCCCC3)[C@@H]4OC(C)=O)[C@@]2(C)C[C@@H]1N1CCCCC1,-10.4%,
CC(C)(Cc1c[nH]c2ccccc12)NCC(O)COc1ccccc1C#N (stereo unspecified),-23.6%,
Clc1cccc(C(c2ccc3nc[nH]c3c2)n2ccnc2)c1 (stereo unspecified),-21.9%,
O=C(CCN1CCN2CCCC2C1)N1c2ccccc2Sc2ccc(Cl)cc21 (stereo unspecified),3.12%,
O=C1C(O)=C(O)C(=O)C(O)=C1O,9.3%,
O=[N+]([O-])c1cccc(S(=O)(=O)NCCNS(=O)(=O)c2cccc([N+](=O)[O-])c2)c1,-17%,
CC1CCc2c(N3CCC(O)CC3)c(F)cc3c(=O)c(C(=O)O)cn1c23 (stereo unspecified),-9.16%,
OC(C#CCN1CCCC1)(c1ccccc1)c1ccccc1,-20.3%,
COc1ccccc1N1CCN(CCCCNC(=O)c2ccc(-c3ccc(C(C)=O)cc3)cc2)CC1,6.38%,
CO[C@]12C[C@@H](COC(=O)c3cncc(Br)c3)CN(C)[C@@H]1Cc1cn(C)c3cccc2c13,-29.5%,
CN1CCN(CCC(=O)N2c3ccccc3Sc3ccc(C(F)(F)F)cc32)CC1,-18.4%,
CC(C)[N+](C)(C)CC(O)COc1cccc2ccccc12 (stereo unspecified),-23.5%,
CN(C)CCN1C(=O)c2ccccc2N(C)c2ccccc21,-26.5%,
CCN(CC)CCOc1ccccc1C(=O)CCc1ccccc1,-15.5%,
CC[N+](C)(CC)CCOC(=O)C(O)(c1ccccc1)C1CCCCC1 (stereo unspecified),-5.4%,

# Test system: N140
# Experiment: as above
# Conditions: P. falciparum in erythrocytes, SYBR Green DNA, 72 h; series mostly up to 28.7 µM; activity, negative = inhibition: at the top concentration
# Procedure, shortened: as §1
Compound,Potency,"activity, negative = inhibition"
Cc1ccc2c(Br)cc(Br)c(O)c2n1,10 µM (active),
CCCCCN=C(N)N/N=C/c1c[nH]c2ccc(OC)cc12,4.47 µM (active),
O=C(NC1CCN(CCc2c[nH]c3ccccc23)CC1)c1ccccc1,,-19.3%
Cc1ncc(CO)c(C=O)c1O,,4%
CN(Cc1ccc(C(C)(C)C)cc1)Cc1cccc2ccccc12,,-27%
CCN(CC)CCOC(=O)C1(c2ccccc2)CCCC1,,-74.8%
C[N+]1(C)CCC(=C(c2ccccc2)c2ccccc2)CC1,,-16.7% [at 12.8 µM]
CN1CCc2cccc3c2[C@H]1Cc1ccc(O)c(O)c1-3,10 µM (active),
CC(=O)O[C@H]1C[C@@H]2CC[C@@H]3[C@H](CC[C@@]4(C)[C@H]3C[C@H]([N+]3(C)CCCCC3)[C@@H]4OC(C)=O)[C@@]2(C)C[C@@H]1N1CCCCC1,,-16.4%
NC(N)=NN=C(/C=C/c1ccc([N+](=O)[O-])o1)/C=C/c1ccc([N+](=O)[O-])o1,10 µM (active),
Clc1cccc(C(c2ccc3nc[nH]c3c2)n2ccnc2)c1 (stereo unspecified),10 µM (active),
COc1ccc(C(Cl)=C(c2ccc(OC)cc2)c2ccc(OC)cc2)cc1,15.8 µM (active),
O=C1C(O)=C(O)C(=O)C(O)=C1O,,19.1%
O=[N+]([O-])c1cccc(S(=O)(=O)NCCNS(=O)(=O)c2cccc([N+](=O)[O-])c2)c1,,-5.58%
OC(C#CCN1CCCC1)(c1ccccc1)c1ccccc1,11.2 µM (active),
COc1ccccc1N1CCN(CCCCNC(=O)c2ccc(-c3ccc(C(C)=O)cc3)cc2)CC1,,20.7%
CC(C)(C)NC[C@H](O)COc1nsnc1N1CCOCC1,3.98 µM (active),
CC(C)[N+](C)(C)CC(O)COc1cccc2ccccc12 (stereo unspecified),,-27.2%
CC[N+](C)(CC)CCOC(=O)C(O)(c1ccccc1)C1CCCCC1 (stereo unspecified),,-14.7%
